# From PubChem BioAssay (NCI)
# This is part of a sample that, as a whole, favours compounds with a hit. Of some 83,000 tested, about 20% had one in any assay.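 Treatment: one concentration, 48 hours, 96-well format. Scoring: percent growth, with anything below 10 considered active.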 Values without a mark were called inactive. Active and inactive are the calls of the source.
# How the values were obtained:
# Assay in all cases: NCI-60 one-dose screen, 48 h (100 = growth as untreated, 0 = no growth, -100 = all killed)
# Conditions in all cases: 10 µM unless noted
# [1] = system: NCI-H23 lung
# [2] = system: NCI-H226 lung
# [3] = system: NCI-H322M lung
# [4] = system: HOP-62 NSCLC
# [5] = system: NCI-H460 lung
# [6] = system: HOP-92 NSCLC
# [7] = system: NCI-H522 lung
# [8] = system: A549/ATCC NSCLC
# [9] = system: 786-0 renal
# [10] = system: COLO 205 colon
# [11] = system: DU-145 prostate
# [12] = system: K-562 leukemia
# [13] = system: MALME-3M melanoma
# [14] = system: MDA-MB-231 breast
# [15] = system: RXF 393 renal
# [16] = system: SF-268 CNS
# [17] = system: SF-295 CNS
# [18] = system: SF-539 CNS
# [19] = system: UACC-257 melanoma
# [20] = system: M14 melanoma
Structure (SMILES),growth [1],growth [2],growth [3],growth [4],growth [5],growth [6],growth [7],growth [8],growth [9],growth [10],growth [11],growth [12],growth [13],growth [14],growth [15],growth [16],growth [17],growth [18],growth [19],growth [20]
CCOc1cc2ncc(C#N)c(Nc3ccc(F)c(Cl)c3)c2cc1NC(=O)CC1CCSS1 (stereo not given),-50.6% (active),-50.9% (active),-74.5% (active),-66% (active),-64.4% (active),-15.3% (active),-48.6% (active),-75.6% (active),12.1%,-73.5% (active),-81.5% (active),-26.4% (active),-57.8% (active),-66.4% (active),-56.5% (active),-55.2% (active),-36.8% (active),-12.6% (active),-53.6% (active),-66.8% (active)
Cn1cc(C(=O)c2nc(-c3c[nH]c4ccccc34)no2)c2ccccc21,65.6%,57.3%,68.2%,78.9%,35.2%,63.8%,56.5%,73.7%,98.4%,56%,102%,37.9%,58.4%,69.8%,90.1%,92.1%,68.5%,91.7%,83.9%,64.5%
C=CC(=O)Nc1cccc(-c2nc(SC)nc(NCCc3ccc(OC)c(OC)c3)c2C#N)c1,47.6%,40.8%,90.9%,75.1%,74.6%,62.2%,39.2%,46.9%,68.2%,77.8%,56.9%,31.2%,54.8%,64.1%,59.4%,61.9%,43%,65.6%,29.7%,26.9%
COc1cc(/C=C/C(=O)c2c(C)oc3nc[nH]c(=O)c23)cc(OC)c1OC,68.9%,92.1%,85.8%,101%,83.7%,96.4%,47.7%,81.6%,94.3%,95.4%,64.8%,45.2%,88.1%,86.7%,66.3%,81.3%,104%,95.7%,73%,75.3%
COc1cc(C=Nc2oc(-c3ccccc3)c(-c3ccccc3)c2C#N)cc(CN2CCCCC2)c1O,88.6%,90.5%,99.6%,97.8%,101%,103%,88%,105%,102%,122%,107%,102%,110%,106%,104%,94.9%,102%,101%,116%,109%
COc1cccc(-c2nn(C(C)(C)C)cc2-c2ccnc(NCCCNS(=O)(=O)c3cccc4ccccc34)c2)c1,109%,109%,111%,103%,104%,104%,95.6%,104%,103%,115%,107%,104%,114%,106%,109%,108%,101%,113%,110%,101%
O=C1/C(=C(/c2ccccc2)N2CCOCC2)Cc2ccccc21,54.1%,58.8%,98.3%,81.8%,81%,8.98% (active),-63.6% (active),77.2%,7.77% (active),-48.4% (active),-42.4% (active),35.2%,9.61% (active),8.95% (active),42%,11.3%,75.8%,-45.6% (active),65.4%,-34.7% (active)
